Laboratory results taken from the supplement of paper PMC10849652.
Of roughly 7,900 targets only a part is listed; those with a hit were picked by preference. About 0.6% of all pairs of compound and target were hits. A number with no mark means an inactive call.

How the values were obtained:
Experiment in all cases: log2 fold change, soluble protein after heating vs DMSO (PISA); higher = thermal stabilisation; K562 cells, 10 uM, 30 min; active = over 0.2 and 3.5 SD of the protein, either way, in both replicates (recomputed)
[1] = compound: CS(=O)(=O)c1ccc(-c2cnc(N)c(C(=O)Nc3ccccc3)n2)cc1
How it was run: (§1)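 K562 cells at 2×10^6 cells/mL were given 10 μM compound for 30 min. Aliquots then went through 3 min of heating across 48°C-58°C, were pooled, and were extracted in PBS with 0.5% NP-40 at 4°C, and the supernatant after 21,000xg for 90 min was quantified by TMTpro 16plex LC-MS/MS with channel sums equalised. Thermal stability relative to control samples, from duplicates, is given as log2 fold change.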

[2] = compound: C[C@@H](Oc1cc(-c2cnn(C3CCNCC3)c2)cnc1N)c1c(Cl)ccc(F)c1Cl [crizotinib]
How it was run: as §1

[3] = compound: C[C@@H]1COCCN1C2=NC(=NC(=C2)C3(CC3)S(=O)(=O)C)C4=C5C=CNC5=CC=C4
How it was run: as §1

[4] = compound: C[C@H](C1=CC=C(C=C1)C(=O)NC2=C3C=CNC3=NC=C2)N
How it was run: as §1

[5] = compound: C[C@H](Nc1ncnc2nc[nH]c12)c1cc2cccc(Cl)c2c(=O)n1-c1ccccc1 [duvelisib]
How it was run: as §1

[6] = compound: Cc1cc(Nc2cc(CN3CCOCC3)c3nc(C)c(Cc4ccc(Cl)cc4F)n3n2)n[nH]1 [gandotinib]
How it was run: as §1

[7] = compound: Cc1cc(Nc2cc(N3CCN(C)CC3)nc(Sc3ccc(NC(=O)C4CC4)cc3)n2)n[nH]1 [tozasertib]
How it was run: as §1

[8] = compound: Cc1cc(SCc2sc(-c3ccc(C(F)(F)F)cc3)nc2C)ccc1OCC(=O)O
How it was run: as §1

[9] = compound: Cc1ccc(-n2nc(C(C)(C)C)cc2NC(=O)Nc2ccc(OCCN3CCOCC3)c3ccccc23)cc1 [doramapimod]
How it was run: as §1

[10] = compound: Cc1ccc(C(=O)N(CCCN)[C@@H](c2nc3cc(Cl)ccc3c(=O)n2Cc2ccccc2)C(C)C)cc1 [ispinesib]
How it was run: as §1

[11] = compound: Cc1ccc(NC(=O)c2ccc(CN3CC[C@H](N(C)C)C3)c(C(F)(F)F)c2)cc1Nc1nccc(-c2cncnc2)n1 [bafetinib]
How it was run: as §1

[12] = compound: Cc1cccc(CC(=O)N2CCc3c2ccc(-c2cn(C)c4ncnc(N)c24)c3F)n1
How it was run: as §1

[13] = compound: Cc1cn(-c2cc(NC(=O)c3ccc(C)c(Nc4nccc(-c5cccnc5)n4)c3)cc(C(F)(F)F)c2)cn1 [nilotinib]
How it was run: as §1

[14] = compound: Cc1nc(Nc2n[nH]c3c2CN(C(=O)N[C@H](CN(C)C)c2ccccc2)C3(C)C)c2sccc2n1
How it was run: as §1

[15] = compound: Cc1nc(Nc2ncc(C(=O)Nc3c(C)cccc3Cl)s2)cc(N2CCN(CCO)CC2)n1 [dasatinib]
How it was run: as §1

[16] = compound: Cc1ncc(-c2ccnc(Nc3ccc(S(C)(=O)=O)cc3)n2)n1C(C)C
How it was run: as §1

[17] = compound: Cn1cc(-c2ccc3c(c2)CCN3C(=O)Cc2cccc(C(F)(F)F)c2)c2c(N)ncnc21
How it was run: as §1

[18] = compound: Cn1cc(-c2ccc3nnc(C(F)(F)c4ccc5ncccc5c4)n3n2)cn1
How it was run: as §1

[19] = compound: Cn1cncc1[C@@](N)(c1ccc(Cl)cc1)c1ccc2c(c1)c(-c1cccc(Cl)c1)cc(=O)n2C [tipifarnib]
How it was run: as §1

[20] = compound: FC(F)(F)c1ccc(/C=C/c2nc(COc3ccc(CCCCn4ccnn4)cc3)co2)cc1 [mubritinib]
How it was run: as §1

UniProt Q8N3P4, sequence (Q8N3P4 whole entry, looked up): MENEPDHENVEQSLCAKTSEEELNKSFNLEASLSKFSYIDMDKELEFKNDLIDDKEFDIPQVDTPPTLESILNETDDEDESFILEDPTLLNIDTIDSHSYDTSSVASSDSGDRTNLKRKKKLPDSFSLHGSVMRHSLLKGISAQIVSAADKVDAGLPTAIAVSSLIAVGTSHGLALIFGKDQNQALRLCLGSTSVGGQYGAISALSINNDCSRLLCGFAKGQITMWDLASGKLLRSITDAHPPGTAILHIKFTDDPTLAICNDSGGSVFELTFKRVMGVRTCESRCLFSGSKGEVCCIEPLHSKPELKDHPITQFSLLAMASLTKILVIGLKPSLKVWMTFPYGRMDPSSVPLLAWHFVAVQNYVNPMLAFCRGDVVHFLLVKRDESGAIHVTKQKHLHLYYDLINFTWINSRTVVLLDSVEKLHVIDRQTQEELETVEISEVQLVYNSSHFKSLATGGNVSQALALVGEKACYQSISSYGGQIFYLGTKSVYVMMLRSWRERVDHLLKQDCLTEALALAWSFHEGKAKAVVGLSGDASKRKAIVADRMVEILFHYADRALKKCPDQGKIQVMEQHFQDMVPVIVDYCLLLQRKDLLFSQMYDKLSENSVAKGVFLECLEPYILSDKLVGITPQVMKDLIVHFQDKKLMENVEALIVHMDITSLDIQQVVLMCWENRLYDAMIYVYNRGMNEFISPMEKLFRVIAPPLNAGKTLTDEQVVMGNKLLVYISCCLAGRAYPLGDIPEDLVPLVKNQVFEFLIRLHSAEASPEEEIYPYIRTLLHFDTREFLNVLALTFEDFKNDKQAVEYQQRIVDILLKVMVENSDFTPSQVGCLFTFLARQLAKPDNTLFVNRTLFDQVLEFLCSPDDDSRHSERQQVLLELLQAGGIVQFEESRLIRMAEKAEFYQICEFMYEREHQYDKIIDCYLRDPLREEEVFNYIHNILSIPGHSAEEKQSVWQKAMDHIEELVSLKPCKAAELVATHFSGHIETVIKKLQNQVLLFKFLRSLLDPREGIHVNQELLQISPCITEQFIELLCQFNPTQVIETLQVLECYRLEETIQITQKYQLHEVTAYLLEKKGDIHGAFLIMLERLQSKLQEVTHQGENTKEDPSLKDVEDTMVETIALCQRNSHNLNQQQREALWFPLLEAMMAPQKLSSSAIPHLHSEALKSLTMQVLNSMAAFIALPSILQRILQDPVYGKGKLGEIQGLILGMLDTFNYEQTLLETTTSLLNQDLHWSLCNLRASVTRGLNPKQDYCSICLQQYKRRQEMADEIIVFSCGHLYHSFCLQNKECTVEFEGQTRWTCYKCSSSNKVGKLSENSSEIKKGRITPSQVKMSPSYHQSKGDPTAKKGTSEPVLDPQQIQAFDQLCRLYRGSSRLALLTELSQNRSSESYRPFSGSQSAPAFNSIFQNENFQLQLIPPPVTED
UniProt Q15629, sequence (Q15629 whole entry, looked up): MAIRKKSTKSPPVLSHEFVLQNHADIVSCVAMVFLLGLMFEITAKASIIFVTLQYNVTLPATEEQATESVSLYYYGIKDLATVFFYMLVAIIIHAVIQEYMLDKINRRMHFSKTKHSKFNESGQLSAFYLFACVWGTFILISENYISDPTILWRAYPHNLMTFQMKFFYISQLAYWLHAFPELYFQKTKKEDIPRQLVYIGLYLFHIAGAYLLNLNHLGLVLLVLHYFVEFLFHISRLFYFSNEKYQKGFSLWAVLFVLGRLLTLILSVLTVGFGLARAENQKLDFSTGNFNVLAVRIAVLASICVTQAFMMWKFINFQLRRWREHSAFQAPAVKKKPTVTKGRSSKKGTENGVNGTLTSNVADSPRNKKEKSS
UniProt Q14157, sequence (Q14157 whole entry, looked up): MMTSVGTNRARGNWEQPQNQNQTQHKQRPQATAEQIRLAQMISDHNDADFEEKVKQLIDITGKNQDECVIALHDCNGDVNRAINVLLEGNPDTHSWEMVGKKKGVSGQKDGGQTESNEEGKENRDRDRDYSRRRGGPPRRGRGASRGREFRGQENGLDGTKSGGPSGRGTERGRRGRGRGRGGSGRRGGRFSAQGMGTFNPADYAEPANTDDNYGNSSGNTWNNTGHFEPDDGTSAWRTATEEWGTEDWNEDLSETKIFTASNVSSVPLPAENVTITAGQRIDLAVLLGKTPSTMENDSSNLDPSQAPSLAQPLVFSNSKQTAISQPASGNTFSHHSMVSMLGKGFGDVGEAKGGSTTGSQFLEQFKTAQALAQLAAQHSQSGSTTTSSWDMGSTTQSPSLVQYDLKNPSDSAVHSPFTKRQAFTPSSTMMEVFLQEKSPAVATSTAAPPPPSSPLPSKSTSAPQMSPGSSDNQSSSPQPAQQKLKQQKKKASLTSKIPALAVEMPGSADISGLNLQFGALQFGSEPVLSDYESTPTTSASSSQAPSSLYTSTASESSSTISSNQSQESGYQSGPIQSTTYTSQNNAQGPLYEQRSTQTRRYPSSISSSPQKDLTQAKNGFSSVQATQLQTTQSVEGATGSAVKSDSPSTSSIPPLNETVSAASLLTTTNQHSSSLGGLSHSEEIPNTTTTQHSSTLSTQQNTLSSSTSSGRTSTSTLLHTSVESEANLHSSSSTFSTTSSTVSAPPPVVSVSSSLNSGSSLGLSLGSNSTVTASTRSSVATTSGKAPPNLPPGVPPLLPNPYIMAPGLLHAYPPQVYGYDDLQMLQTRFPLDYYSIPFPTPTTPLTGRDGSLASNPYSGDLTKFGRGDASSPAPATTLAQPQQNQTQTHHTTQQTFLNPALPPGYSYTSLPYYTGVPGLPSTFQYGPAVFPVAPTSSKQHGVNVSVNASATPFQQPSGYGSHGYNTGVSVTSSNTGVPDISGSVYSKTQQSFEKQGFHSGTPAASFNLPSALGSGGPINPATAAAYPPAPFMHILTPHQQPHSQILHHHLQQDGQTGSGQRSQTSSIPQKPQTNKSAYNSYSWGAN
UniProt Q7L0Y3, sequence (Q7L0Y3 whole entry, looked up): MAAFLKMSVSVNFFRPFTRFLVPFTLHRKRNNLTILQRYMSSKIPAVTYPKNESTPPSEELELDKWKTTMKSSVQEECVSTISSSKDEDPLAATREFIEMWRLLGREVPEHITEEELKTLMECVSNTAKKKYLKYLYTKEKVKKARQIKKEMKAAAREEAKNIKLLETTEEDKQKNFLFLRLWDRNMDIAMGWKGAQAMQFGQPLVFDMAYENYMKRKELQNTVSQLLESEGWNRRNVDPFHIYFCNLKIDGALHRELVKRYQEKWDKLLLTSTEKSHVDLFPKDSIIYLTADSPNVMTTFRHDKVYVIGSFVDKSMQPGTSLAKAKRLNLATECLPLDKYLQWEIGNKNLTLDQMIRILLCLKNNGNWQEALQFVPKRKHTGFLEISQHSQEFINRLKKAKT
UniProt Q6BDS2, sequence (Q6BDS2 whole entry, looked up): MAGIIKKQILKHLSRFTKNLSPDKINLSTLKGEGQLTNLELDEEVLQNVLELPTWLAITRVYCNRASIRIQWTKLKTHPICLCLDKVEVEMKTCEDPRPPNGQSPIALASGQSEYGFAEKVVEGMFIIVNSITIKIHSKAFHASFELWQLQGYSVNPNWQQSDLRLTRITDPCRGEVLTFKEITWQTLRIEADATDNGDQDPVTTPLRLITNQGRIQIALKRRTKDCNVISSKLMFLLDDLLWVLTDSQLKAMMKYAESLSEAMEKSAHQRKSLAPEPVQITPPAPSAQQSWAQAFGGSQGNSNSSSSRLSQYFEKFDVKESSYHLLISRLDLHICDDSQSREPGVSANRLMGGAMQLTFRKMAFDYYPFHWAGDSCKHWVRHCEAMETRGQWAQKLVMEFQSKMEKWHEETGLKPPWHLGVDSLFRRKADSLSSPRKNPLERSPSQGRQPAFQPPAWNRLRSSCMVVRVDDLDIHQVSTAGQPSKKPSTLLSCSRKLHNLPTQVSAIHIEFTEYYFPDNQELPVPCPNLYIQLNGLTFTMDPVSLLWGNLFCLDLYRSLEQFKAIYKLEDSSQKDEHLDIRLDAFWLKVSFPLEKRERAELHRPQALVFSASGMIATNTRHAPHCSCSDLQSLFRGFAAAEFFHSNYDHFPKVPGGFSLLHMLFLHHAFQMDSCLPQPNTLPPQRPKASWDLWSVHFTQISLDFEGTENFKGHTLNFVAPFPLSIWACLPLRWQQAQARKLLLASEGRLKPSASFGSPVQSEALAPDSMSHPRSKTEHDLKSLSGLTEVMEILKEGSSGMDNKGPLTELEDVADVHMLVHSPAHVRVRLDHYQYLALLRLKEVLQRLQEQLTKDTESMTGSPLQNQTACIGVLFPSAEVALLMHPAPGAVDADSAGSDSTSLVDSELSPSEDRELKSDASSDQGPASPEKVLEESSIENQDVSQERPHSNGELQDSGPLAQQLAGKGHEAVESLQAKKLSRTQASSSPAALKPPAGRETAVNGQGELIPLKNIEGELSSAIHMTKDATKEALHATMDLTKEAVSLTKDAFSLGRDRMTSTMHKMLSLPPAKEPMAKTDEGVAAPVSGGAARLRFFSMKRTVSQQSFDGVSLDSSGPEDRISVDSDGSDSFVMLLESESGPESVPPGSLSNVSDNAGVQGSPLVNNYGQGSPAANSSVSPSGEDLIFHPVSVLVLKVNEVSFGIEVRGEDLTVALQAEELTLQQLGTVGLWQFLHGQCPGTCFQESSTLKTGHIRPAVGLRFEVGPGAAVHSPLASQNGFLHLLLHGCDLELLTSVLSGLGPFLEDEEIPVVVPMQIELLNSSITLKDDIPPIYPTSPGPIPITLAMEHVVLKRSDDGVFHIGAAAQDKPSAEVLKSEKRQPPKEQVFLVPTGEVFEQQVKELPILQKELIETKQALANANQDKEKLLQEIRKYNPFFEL
UniProt Q9Y3C0, sequence (Q9Y3C0 whole entry, looked up): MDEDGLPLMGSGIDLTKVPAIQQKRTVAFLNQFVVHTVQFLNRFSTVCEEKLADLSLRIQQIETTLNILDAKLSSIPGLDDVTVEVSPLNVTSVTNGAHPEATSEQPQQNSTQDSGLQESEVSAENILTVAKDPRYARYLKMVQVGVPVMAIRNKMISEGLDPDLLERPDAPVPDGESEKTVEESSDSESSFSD
UniProt Q9UL33, sequence (Q9UL33 whole entry, looked up): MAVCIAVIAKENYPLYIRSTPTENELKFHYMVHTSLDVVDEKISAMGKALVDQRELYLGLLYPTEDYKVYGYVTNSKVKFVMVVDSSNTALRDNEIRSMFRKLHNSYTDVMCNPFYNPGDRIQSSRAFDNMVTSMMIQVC

Target	log2 fold change [1]	log2 fold change [2]	log2 fold change [3]	log2 fold change [4]	log2 fold change [5]	log2 fold change [6]	log2 fold change [7]	log2 fold change [8]	log2 fold change [9]	log2 fold change [10]	log2 fold change [11]	log2 fold change [12]	log2 fold change [13]	log2 fold change [14]	log2 fold change [15]	log2 fold change [16]	log2 fold change [17]	log2 fold change [18]	log2 fold change [19]	log2 fold change [20]
TRIP10 (UniProt Q15642)	0.08	-0.009	-0.085	-0.026	0.005	0.044	-0.003	0.038	-0.036	-0.021	-0.042	0.05	0.098	-0.017	-0.06	-0.021	0.045	0.024	-0.01	0.048
WEE1 (UniProt P30291)	-0.3	-0.025	-1.07 (active)	0.094	0.026	0.247	-0.5	-0.049	0.026	0.046	-0.152	-0.062	0.182	-0.905 (active)	0.805 (active)	0.311	-0.043	-0.037	-0.037	0.394
UBR2 (UniProt Q8IWV8)	0	-0.027	-0.063	0.166	0.008	0	-0.03	0.135	0.073	-0.141	0.021	0.072	0.02	0.01	-0.107	-0.069	-0.023	0.058	-0.095	0.011
TRAM1 (UniProt Q15629)	0.075	-0.587 (active)	0.017	0.014	-0.003	-0.47 (active)	-0.124	0.09	-0.119	-0.964 (active)	-0.152	0.117	-0.075	0.074	-0.138	0.072	-0.07	0.02	-0.152	-0.022
TRMT10C (UniProt Q7L0Y3)	0.045	0.03	0.109	-0.013	0.024	-0.072	0	0.069	-0.008	0.017	-0.044	0.107	-0.043	-0.066	-0.181	0.012	0.046	0.038	-0.037	0.153
UBAP2L isoform 5 (UniProt Q14157)	-0.028	0.051	-0.07	-0.007	0.035	0.007	-0.013	0.016	-0.038	0.026	-0.044	-0.02	-0.003	-0.015	0.005	0.007	0.011	-0.003	-0.028	0.024
UHRF1BP1 (UniProt Q6BDS2)	0.003	0.086	0.001	-0.009	0.124	-0.004	-0.014	-0.014	0.014	0.12	0.042	0.015	0.138	0.003	0.044	-0.023	0.045	0.021	-0.005	0.028
WRB (UniProt O00258)	-0.031	0.057	0.036	-0.028	-0.094	-0.053	-0.016	0.067	0.015	0.029	-0.072	-0.011	0.015	0.005	0.031	-0.036	-0.011	0.089	0.024	0.052
VWA8 (UniProt A3KMH1)	0.01	-0.058	0.093	0.025	0.066	-0.038	-0.038	0.094	-0.041	-0.221	-0.113	-0.001	-0.099	-0.018	-0.158	-0.016	-0.057	0.067	0.036	-0.255 (active)
VPS8 (UniProt Q8N3P4)	0.024	-0.12	0.016	0.127	0.038	-0.097	0.065	0.083	0	-0.154	0.073	0.043	-0.162	-0.018	-0.107	0.035	-0.018	-0.083	-0.078	0.043
TRAPPC2L (UniProt Q9UL33)	0.009	-0.035	0.054	0.035	0.026	-0.023	0.015	0.001	-0.143	0.119	-0.042	-0.02	-0.062	-0.068	-0.118	0.064	-0.041	-0.111	-0.111	0.013
XRCC6 (UniProt P12956)	0.013	-0.064	0.088	-0.042	0.016	-0.149	0.075	0.091	-0.05	-0.039	-0.003	0.032	-0.067	-0.248	-0.147	-0.07	-0.01	0.018	-0.104	0.043
TXNL1 (UniProt O43396)	0.027	0.067	-0.01	-0.028	0.013	-0.076	0.038	0.068	-0.049	0.07	0.04	0.005	-0.035	-0.006	-0.074	0.008	-0.004	-0.035	-0.06	0.057
WASH2P (UniProt Q6VEQ5)	-0.002	-0.321 (active)	-0.017	0.021	-0.02	-0.03	-0.071	-0.038	0.041	-0.358 (active)	-0.06	0.017	-0.069	-0.019	0.03	0.01	-0.008	0.011	0.043	0.06
WASHC2C, A0A096LPC5	-0.078	-0.363	0.031	0.025	0.15	0.189	0.007	-0.053	0.02	-0.135	-0.144	-0.335	0.093	-0.101	0.13	-0.003	-0.016	-0.082	0.283	0.123
WASHC3 (UniProt Q9Y3C0)	-0.014	-0.274 (active)	0.096	-0.039	0.012	-0.041	0.021	0.014	0.048	-0.4 (active)	-0.06	-0.032	-0.042	0.001	0.047	0.028	0.035	0.048	0.029	0.003
